# Laboratory results published in the supplement of paper PMC11732987, “Enantioselective OTUD7B fragment discovery through chemoproteomics screening and high-throughput optimisation” (Communications Chemistry, 2025).
# Values without a mark were called inactive.
# Legend:
# Assay in all cases: log2 ratio of Biotin-Ahx-Ub-VS probe labelling (fragment/DMSO); higher = less target engagement (more negative = stronger competition), active = hit call of the paper (q ≤ 0.05, log2 ratio ≤ -1)
# Details in all cases: compound concentration: 200 uM; treatment time: 3 h
# USP19 = biological target: T1, USP19 (UniProt O94966)
# T1 sequence (whole entry): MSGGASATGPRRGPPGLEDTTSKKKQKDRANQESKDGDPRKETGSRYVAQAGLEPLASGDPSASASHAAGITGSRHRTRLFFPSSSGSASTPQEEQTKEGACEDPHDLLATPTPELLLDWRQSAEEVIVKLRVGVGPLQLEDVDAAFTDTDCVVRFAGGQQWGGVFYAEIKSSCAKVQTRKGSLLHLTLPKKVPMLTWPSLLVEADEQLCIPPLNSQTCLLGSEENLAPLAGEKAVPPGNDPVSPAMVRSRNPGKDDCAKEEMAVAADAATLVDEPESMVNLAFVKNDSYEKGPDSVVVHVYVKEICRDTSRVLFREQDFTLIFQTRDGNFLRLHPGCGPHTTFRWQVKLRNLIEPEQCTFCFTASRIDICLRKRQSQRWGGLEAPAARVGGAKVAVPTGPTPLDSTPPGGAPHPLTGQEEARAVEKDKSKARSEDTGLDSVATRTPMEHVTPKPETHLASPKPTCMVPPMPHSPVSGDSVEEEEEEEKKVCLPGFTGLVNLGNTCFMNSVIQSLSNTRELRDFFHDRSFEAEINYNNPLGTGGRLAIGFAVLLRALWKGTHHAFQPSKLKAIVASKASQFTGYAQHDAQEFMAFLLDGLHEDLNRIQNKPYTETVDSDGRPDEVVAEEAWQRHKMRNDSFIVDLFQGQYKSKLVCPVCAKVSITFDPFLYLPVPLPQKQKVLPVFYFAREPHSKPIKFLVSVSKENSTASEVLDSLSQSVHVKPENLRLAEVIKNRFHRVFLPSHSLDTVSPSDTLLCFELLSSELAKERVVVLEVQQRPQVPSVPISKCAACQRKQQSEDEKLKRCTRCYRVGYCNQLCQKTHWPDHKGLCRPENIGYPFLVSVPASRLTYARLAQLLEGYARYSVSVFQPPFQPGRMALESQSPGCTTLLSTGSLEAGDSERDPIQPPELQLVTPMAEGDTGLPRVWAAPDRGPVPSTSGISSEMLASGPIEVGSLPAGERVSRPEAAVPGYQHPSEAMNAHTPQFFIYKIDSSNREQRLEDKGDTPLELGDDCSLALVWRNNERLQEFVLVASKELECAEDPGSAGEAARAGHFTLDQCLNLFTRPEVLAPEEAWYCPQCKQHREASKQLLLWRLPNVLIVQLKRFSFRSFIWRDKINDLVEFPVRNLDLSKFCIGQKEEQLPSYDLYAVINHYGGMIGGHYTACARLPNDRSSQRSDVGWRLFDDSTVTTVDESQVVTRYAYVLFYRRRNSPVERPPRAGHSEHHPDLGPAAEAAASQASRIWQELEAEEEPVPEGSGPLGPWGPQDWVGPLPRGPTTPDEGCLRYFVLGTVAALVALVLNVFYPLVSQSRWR
# In short: (§1)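 HEK293T lysate (495 µg per sample, in Tris/CHAPS/IGEPAL buffer with protease inhibitors) was exposed in triplicate for 3 h to fragment at 200 µM or to vehicle, then to Biotin-Ahx-Ub-VS at 0.5 µM final for 1 h. Labelled DUBs were enriched on NeutrAvidin, digested with LysC and trypsin, and analysed by diaPASEF LC-MS/MS. Spectronaut label-free quantities were normalised to the global median, and values are average log2 ratios of fragment over vehicle from an unpaired t-test. Only proteins with ≥2 unique peptides were used.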
# USP24 = USP24 (UniProt Q9UPU5)
# In short: as §1
# USP25 = biological target: T2, USP25 (UniProt Q9UHP3)
# T2 sequence (whole entry): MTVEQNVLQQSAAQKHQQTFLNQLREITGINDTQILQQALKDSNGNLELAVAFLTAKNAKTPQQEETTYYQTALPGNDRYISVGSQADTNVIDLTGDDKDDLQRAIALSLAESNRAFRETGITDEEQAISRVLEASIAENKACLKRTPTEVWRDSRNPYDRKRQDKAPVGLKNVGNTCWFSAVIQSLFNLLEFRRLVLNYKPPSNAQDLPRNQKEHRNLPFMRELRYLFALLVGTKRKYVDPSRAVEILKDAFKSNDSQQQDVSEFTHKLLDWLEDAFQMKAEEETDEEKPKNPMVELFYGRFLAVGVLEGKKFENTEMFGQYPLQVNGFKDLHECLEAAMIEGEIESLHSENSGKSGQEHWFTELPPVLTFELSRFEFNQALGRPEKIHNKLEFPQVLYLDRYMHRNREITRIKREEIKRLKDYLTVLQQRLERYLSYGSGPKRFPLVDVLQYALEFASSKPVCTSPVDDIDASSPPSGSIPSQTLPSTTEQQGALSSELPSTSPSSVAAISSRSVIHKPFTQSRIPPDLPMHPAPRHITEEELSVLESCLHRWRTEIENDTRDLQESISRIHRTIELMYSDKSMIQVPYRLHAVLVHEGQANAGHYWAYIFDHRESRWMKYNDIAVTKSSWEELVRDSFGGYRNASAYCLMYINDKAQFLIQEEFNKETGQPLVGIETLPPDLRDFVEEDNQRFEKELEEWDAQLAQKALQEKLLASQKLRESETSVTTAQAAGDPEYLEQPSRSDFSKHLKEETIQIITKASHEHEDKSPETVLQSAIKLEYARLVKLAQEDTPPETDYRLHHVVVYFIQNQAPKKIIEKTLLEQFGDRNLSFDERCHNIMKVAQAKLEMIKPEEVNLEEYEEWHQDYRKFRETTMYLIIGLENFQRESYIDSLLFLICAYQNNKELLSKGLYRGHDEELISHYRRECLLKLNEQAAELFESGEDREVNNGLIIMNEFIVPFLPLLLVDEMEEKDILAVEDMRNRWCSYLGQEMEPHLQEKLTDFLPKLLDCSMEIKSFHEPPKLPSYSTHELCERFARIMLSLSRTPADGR
# In short: as §1
# USP28 = biological target: T3, USP28 (UniProt Q96RU2)
# T3 sequence (whole entry): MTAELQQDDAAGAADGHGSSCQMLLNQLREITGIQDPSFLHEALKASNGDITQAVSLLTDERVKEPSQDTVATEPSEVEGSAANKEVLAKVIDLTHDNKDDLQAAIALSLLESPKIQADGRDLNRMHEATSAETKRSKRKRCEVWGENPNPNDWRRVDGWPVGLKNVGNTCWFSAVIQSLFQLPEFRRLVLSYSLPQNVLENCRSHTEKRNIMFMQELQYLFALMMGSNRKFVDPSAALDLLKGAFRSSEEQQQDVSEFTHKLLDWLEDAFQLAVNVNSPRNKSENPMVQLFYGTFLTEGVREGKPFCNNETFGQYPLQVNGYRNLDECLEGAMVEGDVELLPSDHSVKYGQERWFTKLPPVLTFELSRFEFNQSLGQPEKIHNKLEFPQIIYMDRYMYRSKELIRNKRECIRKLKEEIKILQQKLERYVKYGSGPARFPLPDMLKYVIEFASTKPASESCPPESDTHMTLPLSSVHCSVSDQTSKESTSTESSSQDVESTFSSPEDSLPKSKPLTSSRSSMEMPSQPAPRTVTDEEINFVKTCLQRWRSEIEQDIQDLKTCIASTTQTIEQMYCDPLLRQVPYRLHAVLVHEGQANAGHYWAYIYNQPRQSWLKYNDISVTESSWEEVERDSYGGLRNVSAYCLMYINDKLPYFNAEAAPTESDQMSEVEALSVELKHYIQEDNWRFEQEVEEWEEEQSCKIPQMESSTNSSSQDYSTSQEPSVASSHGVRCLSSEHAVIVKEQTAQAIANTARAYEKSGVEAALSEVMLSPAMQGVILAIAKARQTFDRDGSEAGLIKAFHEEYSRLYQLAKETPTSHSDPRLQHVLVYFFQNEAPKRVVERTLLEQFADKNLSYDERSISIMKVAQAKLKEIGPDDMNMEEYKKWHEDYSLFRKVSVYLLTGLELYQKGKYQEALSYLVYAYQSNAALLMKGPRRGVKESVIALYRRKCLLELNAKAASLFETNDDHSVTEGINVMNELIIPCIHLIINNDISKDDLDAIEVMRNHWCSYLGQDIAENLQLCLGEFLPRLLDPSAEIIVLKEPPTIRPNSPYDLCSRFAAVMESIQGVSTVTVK
# In short: as §1
# Chain of USP24 (Q9UPU5 whole entry): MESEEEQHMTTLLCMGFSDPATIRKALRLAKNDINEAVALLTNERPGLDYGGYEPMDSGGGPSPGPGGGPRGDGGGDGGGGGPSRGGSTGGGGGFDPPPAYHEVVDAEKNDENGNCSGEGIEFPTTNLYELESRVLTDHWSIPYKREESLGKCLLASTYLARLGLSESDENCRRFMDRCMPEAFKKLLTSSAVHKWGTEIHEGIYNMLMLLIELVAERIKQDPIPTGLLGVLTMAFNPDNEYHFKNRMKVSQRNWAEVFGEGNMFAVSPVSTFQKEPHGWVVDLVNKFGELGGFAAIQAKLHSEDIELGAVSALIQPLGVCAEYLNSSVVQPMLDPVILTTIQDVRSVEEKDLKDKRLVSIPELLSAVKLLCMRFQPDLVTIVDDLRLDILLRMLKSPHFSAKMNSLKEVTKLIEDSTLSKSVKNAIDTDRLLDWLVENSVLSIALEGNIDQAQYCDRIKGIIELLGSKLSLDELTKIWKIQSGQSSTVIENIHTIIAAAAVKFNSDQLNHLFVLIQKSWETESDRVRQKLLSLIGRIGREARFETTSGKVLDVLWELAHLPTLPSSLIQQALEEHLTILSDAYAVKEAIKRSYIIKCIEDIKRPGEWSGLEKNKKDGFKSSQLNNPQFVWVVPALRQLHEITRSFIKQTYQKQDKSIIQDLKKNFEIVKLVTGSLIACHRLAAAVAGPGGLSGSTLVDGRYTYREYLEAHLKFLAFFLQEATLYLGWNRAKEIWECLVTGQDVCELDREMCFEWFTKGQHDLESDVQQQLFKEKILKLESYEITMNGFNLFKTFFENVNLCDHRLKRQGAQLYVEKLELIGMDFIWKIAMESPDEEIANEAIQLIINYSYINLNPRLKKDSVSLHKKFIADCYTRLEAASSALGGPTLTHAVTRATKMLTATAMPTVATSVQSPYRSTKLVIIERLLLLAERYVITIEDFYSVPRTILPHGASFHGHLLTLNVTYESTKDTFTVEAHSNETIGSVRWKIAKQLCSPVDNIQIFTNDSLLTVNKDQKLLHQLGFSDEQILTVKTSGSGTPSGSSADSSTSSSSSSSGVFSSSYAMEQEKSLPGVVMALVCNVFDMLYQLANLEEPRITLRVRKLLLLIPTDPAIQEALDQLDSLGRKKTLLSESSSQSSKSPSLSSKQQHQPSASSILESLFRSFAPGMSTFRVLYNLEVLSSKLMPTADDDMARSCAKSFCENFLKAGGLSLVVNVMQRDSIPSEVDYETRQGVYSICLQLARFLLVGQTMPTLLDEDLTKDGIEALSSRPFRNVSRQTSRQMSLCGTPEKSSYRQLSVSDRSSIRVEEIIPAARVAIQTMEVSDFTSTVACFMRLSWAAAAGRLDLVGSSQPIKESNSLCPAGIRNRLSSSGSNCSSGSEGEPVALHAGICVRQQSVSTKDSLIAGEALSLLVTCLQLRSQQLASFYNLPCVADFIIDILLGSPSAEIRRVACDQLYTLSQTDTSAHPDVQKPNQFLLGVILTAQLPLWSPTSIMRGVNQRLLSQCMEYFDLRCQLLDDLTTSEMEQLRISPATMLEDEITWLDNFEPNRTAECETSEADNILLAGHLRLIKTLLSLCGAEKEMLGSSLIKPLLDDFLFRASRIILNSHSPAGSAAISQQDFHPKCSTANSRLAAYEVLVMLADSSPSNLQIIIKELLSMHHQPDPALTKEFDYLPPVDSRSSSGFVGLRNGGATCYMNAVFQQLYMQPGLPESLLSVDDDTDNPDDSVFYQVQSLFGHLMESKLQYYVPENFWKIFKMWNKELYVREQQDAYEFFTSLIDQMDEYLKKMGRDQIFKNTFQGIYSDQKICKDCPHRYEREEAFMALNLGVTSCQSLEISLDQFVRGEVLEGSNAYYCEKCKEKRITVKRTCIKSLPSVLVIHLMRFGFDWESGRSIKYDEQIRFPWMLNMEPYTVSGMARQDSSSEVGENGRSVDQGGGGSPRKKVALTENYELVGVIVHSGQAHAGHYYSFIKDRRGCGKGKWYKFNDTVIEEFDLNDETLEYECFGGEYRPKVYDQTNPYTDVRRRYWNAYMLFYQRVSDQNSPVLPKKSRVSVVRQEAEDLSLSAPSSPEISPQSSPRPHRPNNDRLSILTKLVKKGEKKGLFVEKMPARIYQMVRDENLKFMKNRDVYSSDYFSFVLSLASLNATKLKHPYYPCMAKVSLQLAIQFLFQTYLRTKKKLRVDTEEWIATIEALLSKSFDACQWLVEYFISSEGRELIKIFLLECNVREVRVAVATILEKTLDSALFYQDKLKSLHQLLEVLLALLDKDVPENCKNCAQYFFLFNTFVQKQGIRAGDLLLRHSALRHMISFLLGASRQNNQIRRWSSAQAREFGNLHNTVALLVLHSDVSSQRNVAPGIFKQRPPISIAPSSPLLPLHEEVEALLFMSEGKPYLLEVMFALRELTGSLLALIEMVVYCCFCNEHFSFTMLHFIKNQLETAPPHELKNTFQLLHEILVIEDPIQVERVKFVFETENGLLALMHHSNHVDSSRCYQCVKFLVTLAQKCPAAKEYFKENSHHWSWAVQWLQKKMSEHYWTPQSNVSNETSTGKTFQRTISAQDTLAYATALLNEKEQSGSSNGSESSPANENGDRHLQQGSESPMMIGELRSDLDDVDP
structure (smiles),measurement,setting,value
Cc1ccc(C)c(NC(=O)CCl)c1,log2 ratio of Biotin-Ahx-Ub-VS probe labelling,USP19,-0.203
same,log2 ratio of Biotin-Ahx-Ub-VS probe labelling,USP24,-0.729
same,log2 ratio of Biotin-Ahx-Ub-VS probe labelling,USP25,-1.41 (active)
same,log2 ratio of Biotin-Ahx-Ub-VS probe labelling,USP28,-1.56 (active)
